Test results: ChEMBL document CHEMBL3988442, “University of Dundee, Small-Polar-MMV Screening Library” (2021)
Measured potencies and affinities stand elsewhere.

The molecules below were run against Protein translocase subunit SecA (Escherichia coli (strain K12)) (UniProt P10408) (assay: Assay to Identify E. coli SecA ATPase Inhibitors). Conditions: 30 µM.
Type: functional
Design: scale not given: direction of the effect not stated beside the values

Protein translocase subunit SecA (Escherichia coli (strain K12)), sequence (P10408 whole entry): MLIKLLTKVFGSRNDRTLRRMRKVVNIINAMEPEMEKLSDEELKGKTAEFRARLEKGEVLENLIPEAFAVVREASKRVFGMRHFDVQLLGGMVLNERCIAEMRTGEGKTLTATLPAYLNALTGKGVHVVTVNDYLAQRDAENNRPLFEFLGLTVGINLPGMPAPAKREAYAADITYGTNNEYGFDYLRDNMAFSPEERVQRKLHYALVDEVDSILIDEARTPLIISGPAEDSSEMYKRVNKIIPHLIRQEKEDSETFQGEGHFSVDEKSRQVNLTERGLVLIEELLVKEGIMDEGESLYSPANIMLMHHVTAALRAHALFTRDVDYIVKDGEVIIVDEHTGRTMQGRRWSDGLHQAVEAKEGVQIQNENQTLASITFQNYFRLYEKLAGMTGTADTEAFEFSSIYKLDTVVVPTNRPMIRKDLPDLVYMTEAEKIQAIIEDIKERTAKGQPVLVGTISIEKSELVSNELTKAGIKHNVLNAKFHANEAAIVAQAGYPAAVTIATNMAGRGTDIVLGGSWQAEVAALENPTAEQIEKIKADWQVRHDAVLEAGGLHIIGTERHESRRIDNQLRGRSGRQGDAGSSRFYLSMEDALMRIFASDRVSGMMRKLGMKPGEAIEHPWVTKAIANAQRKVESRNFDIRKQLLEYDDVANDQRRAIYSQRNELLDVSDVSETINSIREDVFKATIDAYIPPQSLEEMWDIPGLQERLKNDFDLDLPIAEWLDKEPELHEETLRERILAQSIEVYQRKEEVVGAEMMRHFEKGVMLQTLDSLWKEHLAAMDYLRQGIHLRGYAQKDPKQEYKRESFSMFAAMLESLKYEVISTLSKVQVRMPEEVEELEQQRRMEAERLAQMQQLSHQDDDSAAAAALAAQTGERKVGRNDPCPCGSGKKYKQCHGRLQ

| SMILES | Percent Effect [%] |
| --- | --- |
| CCS(=O)(=O)N(C)C(=O)c1cc(C)n(-c2cccc(OC)c2)c1C | -6.4 |
| CCN(Cc1cccc(Cl)c1)Cc1nc2c(cnn2C)c(=O)[nH]1 | -5.2 |
| Cc1cc(-c2cnn(CCNC(=O)C3CCCO3)c2C2CC2)on1 (stereo not given) | -5.64 |
| COc1ccc(NC(=O)N2CCCC2c2ccco2)cc1OC (stereo not given) | 0.301 |
| Cn1cnc2c1C(COCC1CCOCC1)CN(C1CCOCC1)C2 (stereo not given) | -3.42 |
| CCC(C)NC(=O)Cc1c(C)nc2c(c1C)c(=O)[nH]n2C (stereo not given) | 0.22 |
| CN(C)C(=O)CN1C[C@@H]2CC[C@H](C1)N(Cc1cccc(Cl)c1Cl)C2 | 6.03 |
| Cn1ccc(CN2CCC(COC3CCCC3)CC2)cc1=O | -2 |
| Cn1cc(CCNC(=O)CCc2ccc3c(c2)OCO3)cn1 | -0.341 |
| Cc1cc(C(=O)N2CC[C@H](OCC3CC3)[C@@H]2Cc2cccnc2)no1 | -2.54 |
| O=C(c1ccc(=O)[nH]n1)N1CC(c2nc(Cc3ccccc3)no2)C1 | -2.52 |
| Cc1cnn(CC2CCCCN2C(=O)c2ccc3nnc(C)n3c2)c1 (stereo not given) | 3.48 |
| CN(Cc1ccco1)C(=O)[C@H]1CSCN1C(=O)OC(C)(C)C | -4.45 |
| c1csc(-c2nc(CNC3CCc4ncnn4C3)co2)c1 (stereo not given) | -3.96 |
| Cn1cc(CCNC(=O)NCc2nnc3n2CCC3)cn1 | -2.08 |
| Cc1nn(C)c(N(C)C)c1CNCc1cccnc1-n1cncn1 | -3.71 |
| Cn1ncc2c(=O)[nH]c(CN3CCCC3Cc3ccccc3)nc21 (stereo not given) | -2.29 |
| COc1ccccc1CC1CCCN(CC(N)=O)C1 (stereo not given) | -0.0936 |
| Cc1noc(C(C)C)c1C(=O)NCc1cc(F)cc(F)c1 | -3.99 |
| Cc1nc(CN(Cc2ccccc2)C2CCS(=O)(=O)C2)oc1C (stereo not given) | -2.4 |

Each molecule was assayed against T1, Ubiquitin-activating enzyme e1, putative (Leishmania donovani (strain BPK282A1)) (UniProt E9BSI1) (assay: Leishmania donovani Ubiquitin Activating Enzyme (LdE1)). Conditions: 30 µM.
T1 sequence (whole entry): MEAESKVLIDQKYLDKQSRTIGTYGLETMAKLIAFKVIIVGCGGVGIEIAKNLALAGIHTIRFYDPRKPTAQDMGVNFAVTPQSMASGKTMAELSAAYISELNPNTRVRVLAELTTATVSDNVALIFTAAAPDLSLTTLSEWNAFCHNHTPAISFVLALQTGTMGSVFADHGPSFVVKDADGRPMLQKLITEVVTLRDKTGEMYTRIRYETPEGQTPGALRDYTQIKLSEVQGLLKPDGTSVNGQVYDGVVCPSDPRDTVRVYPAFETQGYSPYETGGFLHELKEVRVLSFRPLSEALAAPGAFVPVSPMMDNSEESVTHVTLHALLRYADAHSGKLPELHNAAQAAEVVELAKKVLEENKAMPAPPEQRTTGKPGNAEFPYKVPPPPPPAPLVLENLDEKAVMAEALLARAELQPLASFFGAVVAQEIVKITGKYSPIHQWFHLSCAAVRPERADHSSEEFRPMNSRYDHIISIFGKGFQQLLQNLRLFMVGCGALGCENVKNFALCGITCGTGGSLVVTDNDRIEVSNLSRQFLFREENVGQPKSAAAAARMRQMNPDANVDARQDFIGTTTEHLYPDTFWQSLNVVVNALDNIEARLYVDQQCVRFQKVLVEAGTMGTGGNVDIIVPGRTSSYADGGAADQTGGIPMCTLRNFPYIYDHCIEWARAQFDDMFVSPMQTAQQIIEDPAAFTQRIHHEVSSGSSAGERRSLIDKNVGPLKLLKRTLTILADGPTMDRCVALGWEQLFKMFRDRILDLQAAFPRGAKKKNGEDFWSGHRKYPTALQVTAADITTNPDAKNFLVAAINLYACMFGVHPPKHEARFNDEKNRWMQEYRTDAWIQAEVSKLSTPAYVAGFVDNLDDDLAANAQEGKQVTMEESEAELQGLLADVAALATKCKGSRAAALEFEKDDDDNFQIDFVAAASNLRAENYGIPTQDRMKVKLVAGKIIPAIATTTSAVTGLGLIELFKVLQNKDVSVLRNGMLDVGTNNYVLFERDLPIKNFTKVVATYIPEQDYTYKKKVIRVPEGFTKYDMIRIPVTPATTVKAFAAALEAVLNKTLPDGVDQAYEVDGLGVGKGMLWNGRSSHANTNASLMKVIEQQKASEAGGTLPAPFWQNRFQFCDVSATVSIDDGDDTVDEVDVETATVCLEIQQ
Type: functional
Design: scale not given: direction of the effect not stated beside the values

| SMILES | Percent Effect [%] |
| --- | --- |
| CCn1cc(Br)c(C(=O)NCc2cccnc2)n1 | 7.79 |
| CCNC(=O)N1CCCCC1CCO (stereo not given) | 8.11 |
| Cc1ccc(CN2Cc3c(C(=O)N(C)C)nn(C)c3C2)s1 | -19.2 |
| COc1ccc(-n2ccc(C(=O)N3CCC(C(N)=O)C3)n2)cc1 (stereo not given) | 8.11 |
| CC(C)(C)C(=O)NCCC(=O)NC(C)(C)c1ccc2c(c1)OCCO2 | -5.48 |
| Cn1ncc2c(NCCOc3ccc(F)cc3)nc(C3CCCC3)nc21 | 5.48 |
| O=C(CCc1ccsc1)NCC1CCN(c2ccccc2)C1 (stereo not given) | -6.94 |
| CC(NC(=O)COc1nc(C(C)(C)C)no1)c1ccco1 (stereo not given) | 2.7 |
| CCOCCN1CCN(Cc2nnc(C3CC3)o2)CC1CC (stereo not given) | 11 |
| Cc1nccc(CNC(=O)NCCOc2ccc(F)c(F)c2)n1 | 0 |
| COC[C@]12COC[C@H]1CN(Cc1cc(OC)cc(OC)c1)C2 | 2.7 |
| CN(C)CC(=O)N1CCC2(CC1)CN(c1ccsc1)C(=O)CO2 | 2.67 |
| COc1ccc(-c2nnc(SC(C)C(=O)NC3CC3)[nH]2)c(OC)c1 (stereo not given) | 15.8 |
| Cc1cc(NC(=O)CCN2CCCC2Cn2cncn2)no1 (stereo not given) | 8.86 |
| CCN(CC)c1ccc(C(=O)NCc2cccnc2-n2cncn2)cn1 | 8.11 |
| O=C(c1ccco1)N1CCOCC2(C1)CN(c1ccccc1)C(=O)CO2 (stereo not given) | 2.67 |
| O=C(Cc1ccc2c(c1)CCO2)N1CCCCC1Cn1cccn1 (stereo not given) | 10.5 |
| CCCc1cc(=O)[nH]c2nnc(SCC(=O)NCc3ccc(C)cc3)n12 | 13.7 |
| CCc1cnc(CN(C(C)=O)C2CCN(CCc3cnn(C)c3)C2)o1 (stereo not given) | 18.4 |
| Cc1nc(C)n(CC2CCCN(CCc3ccncc3)C2)n1 (stereo not given) | 16.4 |

| SMILES | Percent Effect [%] |
| --- | --- |
| CCS(=O)(=O)N(C)C(=O)c1cc(C)n(-c2cccc(OC)c2)c1C | 20.2 |
| CCN(Cc1cccc(Cl)c1)Cc1nc2c(cnn2C)c(=O)[nH]1 | 15.6 |
| Cc1cc(-c2cnn(CCNC(=O)C3CCCO3)c2C2CC2)on1 (stereo not given) | 4.05 |
| COc1ccc(NC(=O)N2CCCC2c2ccco2)cc1OC (stereo not given) | 13 |
| Cn1cnc2c1C(COCC1CCOCC1)CN(C1CCOCC1)C2 (stereo not given) | 13.3 |
| CCC(C)NC(=O)Cc1c(C)nc2c(c1C)c(=O)[nH]n2C (stereo not given) | 13 |
| CN(C)C(=O)CN1C[C@@H]2CC[C@H](C1)N(Cc1cccc(Cl)c1Cl)C2 | 2.74 |
| Cn1ccc(CN2CCC(COC3CCCC3)CC2)cc1=O | -59.5 |
| Cn1cc(CCNC(=O)CCc2ccc3c(c2)OCO3)cn1 | 16.2 |
| Cc1cc(C(=O)N2CC[C@H](OCC3CC3)[C@@H]2Cc2cccnc2)no1 | 0 |
| O=C(c1ccc(=O)[nH]n1)N1CC(c2nc(Cc3ccccc3)no2)C1 | 8.22 |
| Cc1cnn(CC2CCCCN2C(=O)c2ccc3nnc(C)n3c2)c1 (stereo not given) | 13 |
| CN(Cc1ccco1)C(=O)[C@H]1CSCN1C(=O)OC(C)(C)C | 15.8 |
| c1csc(-c2nc(CNC3CCc4ncnn4C3)co2)c1 (stereo not given) | 7.79 |
| Cn1cc(CCNC(=O)NCc2nnc3n2CCC3)cn1 | 15.2 |
| Cc1nn(C)c(N(C)C)c1CNCc1cccnc1-n1cncn1 | 8.86 |
| Cn1ncc2c(=O)[nH]c(CN3CCCC3Cc3ccccc3)nc21 (stereo not given) | 15.8 |
| COc1ccccc1CC1CCCN(CC(N)=O)C1 (stereo not given) | 7.79 |
| Cc1noc(C(C)C)c1C(=O)NCc1cc(F)cc(F)c1 | 15.6 |
| Cc1nc(CN(Cc2ccccc2)C2CCS(=O)(=O)C2)oc1C (stereo not given) | 15.8 |
